GAA glycogen mod – alters human alpha-glucosidase cleavage of glycogen; P10253; recombinant GAA, glycogen substrate, Amplex Red glucose oxidase fluorescence; Potency, µM (top dose mostly 76.4 µM), without a hit: at the top dose activity change, negative = inhibition, usual class: inhibitors; actives 0.38% (n = 300,000);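 further: potency means the concentration at half of the fitted maximal effect; 0% = full enzyme reaction and -100% = no-enzyme basal signal; the screen sought inhibitors and activators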
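Recombinant human enzyme (4 nM); glycogen substrate; 37 C, 40 min, pH 5.0. Readout: coupled glucose oxidase/Amplex Red fluorescence.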
Coupling enz – coupling enzyme interference in Giardia aldolase counter-screen. coupling enzyme system counterscreen, AmpLite Red fluorescence. activity change, negative = inhibition, % at 58.2 µM, hits read low. actives 0.67% (n = 290,000). AID 2472; in the data active means activity change below about -30%
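Compounds tested against the coupling enzymes alone at 57.5 uM final; readout was AmpLite Red fluorescence (525/598 nm) after 20 min at RT.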
GAA inh – alpha-glucosidase (human) inhibition | Potency, µM (titrated, usually from 76.9 µM), for inactives: at the top dose activity change, negative = inhibition, usual class: inhibitors | actives 0.005% (n = 200,000) | purified human GAA, 4-MU-alpha-glucoside fluorescence | P10253 | AID 1466;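 further: potency means the concentration at half of the fitted maximal effect; plate controls were uninhibited enzyme wells for no effect and no-enzyme background for full effect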
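Fluorescence at Ex 365/Em 440 nm from 4-methylumbelliferone reported enzyme activity after 20 min at room temperature. Reactions used 4 nM enzyme and 400 uM substrate at pH 5.0; curves fitted with the Hill equation.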
aGlu spleen mod – lysosomal alpha-glucosidase (human) modulation | P10253 | human spleen homogenate, 4-MU-alpha-glucoside fluorescence | Potency, µM (titrated, usually from 79.9 µM), for the others: at the highest dose activity change, negative = inhibition, hits mostly inhibitors | actives 0.006% (n = 240,000) | AID 2112;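 further: potency means the concentration at half of the fitted maximal effect; 0% = enzyme with vehicle and -100% = no enzyme basal signal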
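Compounds were titrated against alpha-glucosidase in spleen homogenate at pH 5.0, with 1 mM 4-methylumbelliferyl substrate for 40 min at 37 C. Reactions were quenched with pH 10 NaOH/glycine and fluorescence measured.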
B2AR arrestin – recruits beta-arrestin to the human beta2-adrenergic receptor; P07550; beta-arrestin recruitment to beta2AR, cell-based reporter; Potency, µM (titrated, usually from 46.1 µM), for the others: at the highest dose activation, most hits filed as activators; actives 0.02% (n = 330,000); AID 492947;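 further: potency means the concentration at half of the fitted maximal effect; 0% = DMSO controls and full agonism = EC100 isoproterenol or metaproterenol; nearly all actives have a fitted effect of over 65% in size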
Target sequence (P07550 whole entry, looked up): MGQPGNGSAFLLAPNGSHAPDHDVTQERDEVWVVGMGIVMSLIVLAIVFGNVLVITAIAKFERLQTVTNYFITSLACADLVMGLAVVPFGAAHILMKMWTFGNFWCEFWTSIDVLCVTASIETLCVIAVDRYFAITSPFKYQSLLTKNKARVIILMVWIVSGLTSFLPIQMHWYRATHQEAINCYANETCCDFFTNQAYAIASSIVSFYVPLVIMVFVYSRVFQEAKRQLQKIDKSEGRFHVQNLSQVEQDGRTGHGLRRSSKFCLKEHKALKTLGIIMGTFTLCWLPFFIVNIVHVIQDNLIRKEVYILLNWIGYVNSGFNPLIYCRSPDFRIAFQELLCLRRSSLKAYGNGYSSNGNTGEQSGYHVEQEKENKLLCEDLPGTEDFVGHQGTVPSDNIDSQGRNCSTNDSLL
* marks the source's active call; other numbers are inactive results; ? = inconclusive; nt = no result given; ! = a repeat was not active; [ ] = another dose, or the depositor's remark. A selection: hits, their analogues and other compounds. The true share with any hit is near 0.85%. Unless noted, the call rests on the fitted dose curve; in most records, active means well fitted curve in the direction sought with a large enough effect; inconclusive means small, poorly fitted or top-dose-only effect, or another doubt; inactive means no such curve, though single readings can be large; an effect the other way counts as inactive or inconclusive. Unless noted, on the % scale 0 is the no-effect control and ±100 the full control effect.

SMILES | GAA glycogen mod | Coupling enz | GAA inh | aGlu spleen mod | B2AR arrestin
CN(C)c1ccc(C(=C2C=CC(=[N+](C)C)C=C2)c2ccc(N(C)C)cc2)cc1 | nt | -57.7* | nt | -3.6% | nt
COc1ccc(C(=O)NNc2ccccc2)cc1OC | 22.2µM* | 0.0 | 0.0% | 1.9% | -0.2%
Oc1ccc(Nc2nnc(-c3ccc(O)cc3)c3ccccc23)cc1 | 15.8µM* | -2.6 | 0.6% | 0.8% | -0.8%
CC(C)c1ccc(S(=O)(=O)/N=C2\C=C(NS(=O)(=O)c3ccccc3)C(=O)c3ccccc32)cc1 | 1.0% | -31.9* | nt | nt | -0.3%
O=C(O)Cn1cc(C(=O)c2ccco2)c2ccccc21 | -1.9% | -0.6 | -7.2% | -15.3% | -0.5%
CCCCC/C=C\C/C=C\C/C=C\C/C=C\CCCCCC(N)=O | nt | 0.9 | nt | 0.3% | nt
CS(=O)(=O)Nc1cccc(-c2ccc3ncnc(NCc4cccs4)c3c2)c1 | nt | 3.4 | nt | 8.5% | nt
CCOc1cc(C2CC(=O)N3CN(C4CCCCC4)CSC3=C2C#N)ccc1O (configuration not stated) | -22.9% | -35.2* | -0.6% | -0.1% | -0.5%
O=C(Nc1nnc(C(F)(F)F)s1)c1ccc(Br)s1 | -10.2% | -34.2* | -6.9% | -22.8% | -0.3%
Cc1nonc1C(=O)N/N=C/c1ccc(O)c(O)c1 | 7.94µM* | 3.7 | -0.2% | -6.3% | -0.3%
CCSc1nnc(NC(=O)c2ccc(Br)s2)s1 | 4.3% | -27.2 | -4.8% | -10.1% | -0.2%
N#CC1=C(N)SC(N)=C(C#N)C1c1c(Cl)cccc1Cl | ? | -51.2* | -8.6% | 3.6% | 1.0%
COc1ccccc1N1CCN(C2=Nc3cccc4cccc2c34)CC1 | -2.5% | -18.1 | -5.9% | -4.7% | 0.1%
COc1ccc(NC(=S)N/N=C2\CC(C)(C)Oc3ccc(O)cc32)cc1 | 8.91µM* | -3.0 | -4.9% | -1.8% | -0.1%
CCCCCCCCCCCCCCCC(=O)OC[C@@H](COP(=O)([O-])OCC[N+](C)(C)C)OC(=O)CCCCCCCCCCCCCCC | nt | 5.4 | nt | 7.3% | nt
CC(C)c1ccc(S(=O)(=O)/N=C2/C=CC(=O)c3ccccc32)cc1 | -16.6% | -53.4* | -6.6% | 4.1% | -0.1%
c1cncc(CNc2ccc3c(c2)OCO3)c1 | 17.8µM* | -21.2 | -3.8% | -1.7% | 0.2%
CCOC(=O)CCc1c(C)nc2cc(-c3cc(OC)cc(OC)c3)[nH]n2c1=O | -15.6%[76.3 µM] | nt | nt | nt | nt
COc1cc2cc(NC(C)=O)cc(NCc3ccccc3)c2cc1OC | 18.7%[76.3 µM] | -21.9 | nt | nt | -1.0%
COc1ccccc1NC(=O)CN(Cc1ccco1)C(=O)c1ccc(-n2nc(C)cc2C)cc1 | -5.1% | -2.1 | -8.3% | -15.4% | -0.3%
CCCCn1c(SCC(=O)NCc2ccco2)nc2cc(S(N)(=O)=O)ccc21 | -9.2% | -6.2 | -3.0% | 5.8% | 0.2%
Cc1ccc[n+](/C(C(=S)NCc2ccco2)=C(/[O-])c2ccccc2Cl)c1 | -20.3% | -32.4* | -1.9% | -0.5% | -1.0%
Nc1ccnc2c1ncn2[C@@H]1O[C@H](CO)[C@@H](O)[C@H]1O | nt | nt | nt | 0.0% | nt
Cc1ccc(Nc2ncnc3ccccc23)cc1 | -8.7% | -4.8 | 2.2% | 2.6% | -0.1%
COc1cc(CNc2ccc(O)cc2)cc(Br)c1OCc1ccccc1F | ? | -57.1* | -4.2% | -3.6% | -0.4%
SMILES | GAA glycogen mod | Coupling enz | GAA inh | aGlu spleen mod | B2AR arrestin
CCOc1cc(CNc2ccccc2SC)ccc1O | 28µM* | -14.3 | -7.2% | 5.9% | -0.1%
C=C1CC2C(=O)N(Cc3cc(OC)ccc3OC)C(C(=O)OCC)C1N2C (configuration not stated) | nt | 1.5 | nt | -0.6% | nt
Fc1ccccc1Nc1n[nH]c(=S)s1 | 15.7µM* | 2.1 | 7.2% | 6.0% | -0.3%
CC[C@H](C)C(=O)O[C@H]1C[C@@H](C)C=C2C=C[C@H](C)[C@H](CC[C@@H]3C[C@@H](O)CC(=O)O3)[C@H]21 | -1.1% | -46.6* | -0.3%[15.4 µM] | 9.7% | -0.5%
CC1=Nc2ccccc2N=C(NC(=O)c2ccccc2)C1c1ccc(Cl)cc1 (configuration not stated) | ? | -0.2 | -2.9% | 2.4% | -0.8%
CS(=O)(=O)N1CCC2(CCCN(C(=O)Nc3cccc(C#N)c3)C2)CC1 | nt | -3.3 | nt | 2.0% | nt
NC(=O)CC1Nc2cccc3cccc(c23)NC1=O (configuration not stated) | 0.7% | 0.7 | 7.3% | 2.8% | 0.1%
COC(=O)c1[nH]c2ccccc2c1NC(=O)Oc1ccccc1 | -17.3% | -0.9 | -0.9%[15.4 µM] | -0.8% | 0.3%
Cc1ccc(NC2=C(N3CCCCC3)C(=O)c3ccccc3C2=O)cc1 | -12.8% | -45.4* | -1.2% | 1.1% | -0.1%
O=C(NNC(=S)Nc1ccc(Br)cc1)c1cccnc1 | 50.1µM* | 1.6 | nt | nt | 0.0%
CCN(CC)S(=O)(=O)c1ccc2c(c1)c(=O)c(C(=O)N1CCN(c3ccc(F)cc3)CC1)cn2C | -24.9%[76.3 µM] | nt | nt | nt | nt
O=c1c(O)c(-c2ccc(O)cc2O)oc2cc(O)cc(O)c12 | 3.16µM* | -0.5 | 0.0%[15.4 µM] | -10.5% | -0.7%
COC(=O)C1=C(C)OC(N)=C(C#N)C1c1ccccc1 (configuration not stated) | -14.0% | 1.8 | -4.3% | -4.8% | -1.6%
CC1OC(OCC2OC(Oc3c(-c4ccc(O)cc4)oc4cc(O)cc(O)c4c3=O)C(O)C(O)C2O)C(O)C(O)C1O (configuration not stated) | ? | -0.3 | nt | -1.2% | 0.0%
CCCOc1ccc(/C=C/C(=O)Nc2sc(C)c(C)c2C(=O)OCC)cc1OC | -13.7%[76.3 µM] | nt | nt | nt | nt
Cc1ccc(S(=O)(=O)NCCCCCC(=O)Nc2c(C)n(C)n(-c3ccccc3)c2=O)cc1 | 0.4% | -1.0 | -10.0% | -1.4% | -0.2%
Cc1c(NCc2cc(Cl)cc(Cl)c2O)c(=O)n(-c2ccccc2)n1C | 10µM* | 1.2 | -12.6% | -1.9% | 0.2%
Oc1ccc(N=Cc2ccc(-c3cccs3)s2)cc1 | -22.7% | -50.6* | ? | ? | ?
CC(C)c1cccc2nc3c(c([Si](C)(C)C)c12)Cn1c-3cccc1=O | nt | -10.5 | nt | ? | nt
COc1ccc2c(c1OC)C(Cc1ccccc1)N1CCc3cc4c(cc3C1C2)OCO4 (configuration not stated) | nt | -12.8 | nt | -3.8% | nt
NC(=NCCc1c[nH]c2ccccc12)NS(=O)(=O)c1ccc2ccccc2c1 | -13.2% | -36.4* | 5.9% | 1.7% | 3.1%
NS(=O)(=O)c1ccc(N=Nc2c[nH]c(=O)c(O)c2)cc1 | ? | -37.5* | -7.0% | -22.2% | 0.9%
O=c1cccccc1NCc1ccccc1 | 5.4% | -38.7* | -4.6% | -6.7% | 0.3%
CNC(=O)Oc1ccc2c(c1)[C@]1(C)CCN(C)C1N2C (some centres not stated) | nt | nt | nt | nt | -0.1%
O=c1[nH][nH]c(=S)n1C1CCCCC1 | 6.9% | -38.8* | 2.3%[15.4 µM] | -2.9% | -1.0%
COc1ccc(/C(=N/OC(C)=O)c2nccc3cc(OC)c(OC)cc23)cc1OC | 2.6% | -32.4* | nt | -7.2% | 0.4%
Cn1c(C(=O)NCCN2CCOCC2)cc2c(=O)n(C)c3ccccc3c21 | 1.0% | -2.3 | -6.1% | 1.5% | 0.3%
Cc1cc2c(cc1S(=O)(=O)Nc1cccc(Cl)c1C)n(C)c(=O)c(=O)n2C | 12.7%[76.3 µM] | nt | nt | nt | nt
